Source: ChEMBL document CHEMBL4808148, “HDAC6 screening dataset using tau-based substrate in an enzymatic assay yields selective inhibitors and activators” (2021)
In all, about 5,600 compounds went through this assay and about 390 (7%) showed an effect of 50% or more. The full list was thinned out, with strong results kept by preference.

Legend:
[1] = molecular target: T1, Protein deacetylase HDAC6 (Homo sapiens) (UniProt Q9UBN7); conditions: at 10 µM
T1 sequence (whole entry): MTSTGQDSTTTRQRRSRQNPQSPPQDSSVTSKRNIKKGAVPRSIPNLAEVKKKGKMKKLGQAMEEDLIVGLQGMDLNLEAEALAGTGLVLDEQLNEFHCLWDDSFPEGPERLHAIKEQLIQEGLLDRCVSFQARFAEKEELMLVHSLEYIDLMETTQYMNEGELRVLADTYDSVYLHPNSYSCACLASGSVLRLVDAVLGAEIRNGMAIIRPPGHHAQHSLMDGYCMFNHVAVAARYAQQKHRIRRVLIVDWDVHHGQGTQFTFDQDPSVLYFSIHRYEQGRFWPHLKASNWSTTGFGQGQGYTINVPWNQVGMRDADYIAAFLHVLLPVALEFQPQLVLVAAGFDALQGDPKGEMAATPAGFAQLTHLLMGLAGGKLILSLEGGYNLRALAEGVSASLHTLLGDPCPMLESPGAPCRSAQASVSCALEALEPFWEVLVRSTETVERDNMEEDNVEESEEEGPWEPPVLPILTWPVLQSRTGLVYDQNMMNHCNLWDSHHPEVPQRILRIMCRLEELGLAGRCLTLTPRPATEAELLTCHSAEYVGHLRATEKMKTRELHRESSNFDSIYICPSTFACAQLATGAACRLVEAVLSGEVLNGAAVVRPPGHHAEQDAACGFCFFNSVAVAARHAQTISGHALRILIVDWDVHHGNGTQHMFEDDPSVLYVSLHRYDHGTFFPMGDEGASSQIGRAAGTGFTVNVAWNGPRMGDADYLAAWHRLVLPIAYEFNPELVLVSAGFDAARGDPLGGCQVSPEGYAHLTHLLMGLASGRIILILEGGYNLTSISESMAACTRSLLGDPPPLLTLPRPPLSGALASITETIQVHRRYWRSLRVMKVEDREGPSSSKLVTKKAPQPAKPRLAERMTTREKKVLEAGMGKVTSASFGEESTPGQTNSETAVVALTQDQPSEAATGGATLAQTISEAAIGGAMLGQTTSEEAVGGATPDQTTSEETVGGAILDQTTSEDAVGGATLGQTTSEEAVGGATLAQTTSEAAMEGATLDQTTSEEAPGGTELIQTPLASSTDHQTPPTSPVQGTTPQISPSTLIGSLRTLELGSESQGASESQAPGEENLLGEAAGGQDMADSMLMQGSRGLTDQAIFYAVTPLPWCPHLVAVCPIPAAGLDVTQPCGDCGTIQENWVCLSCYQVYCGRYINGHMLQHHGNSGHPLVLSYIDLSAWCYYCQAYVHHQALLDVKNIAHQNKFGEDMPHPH

[2] = molecular target: Protein deacetylase HDAC6 (Homo sapiens) (UniProt Q9UBN7); conditions: at 10 µM; remark: listed apart in the source

Molecule | inhibition [1] [%] | inhibition [2] [%]
Cc1noc2c1-c1ccccc1C(c1ccc(Cl)cc1)=N[C@H]2CC(N)=O | 43.6 | 
Nc1nc(N)nc(-c2cc(Cl)ccc2Cl)n1 | 17.2 | 
C[C@@]12CCC3[C@@](CC[C@@H]4[C@](C)(C(=O)O)CCC[C@@]34C)(CC1=O)C2 (stereo partly specified) | 11.5 | 
COc1ccc(C(=O)/C(Cc2cc(OC)c(OC)c(OC)c2)=C(\C(=O)O)c2ccc3c(c2)OCO3)cc1 | 26.5 | 
COc1ccc(C(=O)/C(Br)=C/C(=O)O)cc1 | -2.93 | 
O=S(=O)(N[C@H](CO)C(C(F)(F)F)C(F)(F)F)c1ccc(Cl)s1 | 9.08 | 
CN(C)CC/C=C1/c2ccccc2COc2ccc(CC(=O)O)cc21 | 2.79 | 
Cn1nc(-c2cccc(F)c2)n(C)c1=S | 17.9 | 
CCCCCCCN(CC)CCCC(O)c1ccc(NS(C)(=O)=O)cc1 (stereo unspecified) | 30.4 | 
CC(C)(CCCCCCCCCCC(C)(C)CC(=O)O)CC(=O)O | -0.28 | 
O=P(O)(O)OC[C@H]1OC(O)(COP(=O)(O)O)[C@@H](O)[C@@H]1O (stereo partly specified) | 8.76 | 
CN(C)CCCN1c2ccccc2Sc2ccc(C(F)(F)F)cc21 | 89.2 | 
Nc1cc(Cl)c(N=C2NCCN2)c(Cl)c1 | 15.3 | 
Cc1cccc(Nc2ccncc2S(=O)(=O)NC(=O)NC(C)C)c1 | -9.9 | 
O[C@@H]1[C@H](O)[C@@H](CCl)O[C@H]1n1cnc2c(NC3CC4CCC3C4)ncnc21 (mixture of isomers) | 17.3 | 
CCCCOc1ccc(CC(=O)NO)cc1 | 73 | 
Cc1nc(C)c(C)nc1C | -3.53 | 
CCCCNNC(=O)c1ccc(Br)cc1 | 35.4 | 
COC1/C=C\OC2(C)Oc3c(C)c(O)c4c(O)c(cc(O)c4c3C2=O)NC(=O)/C(C)=C\C=C/C(C)C(O)C(C)C(O)C(C)C(OC(C)=O)C1C (stereo unspecified) | 5.48 | 
COc1ccc(-c2csc(NC(=O)[C@H]3CCCCN3S(=O)(=O)c3ccc(C)cc3)n2)cc1 | 0.15 | 
NC(=O)C1=CN([C@@H]2O[C@H](COP(=O)(O)OP(=O)(O)OC[C@H]3O[C@@H](n4cnc5c(N)ncnc54)[C@H](O)[C@@H]3O)[C@@H](O)[C@H]2O)C=CC1 | 4.98 | 
CC(C(=O)O)c1ccc(C(=O)c2cccs2)cc1 (stereo unspecified) | -7.49 | 
C[C@@H](c1nc(-c2ccc(C#N)cc2)cs1)[C@](O)(Cn1cncn1)c1ccc(F)cc1F | 13.6 | 
O=C(Cc1ccc(-c2ccccc2)cc1)Nc1ccccn1 | 56.6 | 

Molecule | inhibition [1] [%] | inhibition [2] [%]
COc1cccc(CCc2ccccc2OCC[C@@H]2C[C@@H](O)CN2C)c1 | 12.1 | 
COc1cc(N)c(Cl)cc1C(=O)CCC1CCN(CCNS(C)(=O)=O)CC1 | -6.48 | 
Cc1ccc(-n2sc(=O)n(Cc3ccc(F)cc3)c2=O)cc1 | 41.5 | 
O=C(O)c1cc(C(=O)O)c(C(=O)N(Cc2cccc(Oc3ccccc3)c2)[C@H]2CCCc3ccccc32)cc1C(=O)O | 7.63 | 
CN1CCN(c2ccc3nc(-c4c(N)c5c(F)cccc5[nH]c4=O)[nH]c3c2)CC1 | 86.8 | 
O=C1c2c(O)cccc2Cc2cccc(O)c21 | 3.84 | 
Cc1cc(-c2ccc3c(c2)CC[C@H]3N2CC3(CCN(C(=O)Cc4cn5cc(C)sc5n4)CC3)C2)ncn1 | 0.83 | 
O=C(/C=C/c1cccc(S(=O)(=O)Nc2ccccc2)c1)NO | 102 | 
Cc1c(Cl)cccc1Nc1ccccc1C(=O)O | 32.3 | 
COc1ccc2nc(NC(=O)Nc3ccccc3)sc2c1 | 109 | 
CCOc1cccc(NC(=O)c2ccc(N3CCCC3)c(C(F)(F)F)c2)c1 | 69.4 | 
COC1=C2C[C@@H](C)C[C@H](OC)[C@H](O)[C@@H](C)/C=C(\C)[C@H](OC(N)=O)[C@@H](OC)/C=C\C=C(/C)C(=O)NC(=CC1=O)C2=O | 19.3 | 
CNC(=O)c1ccc2cc(C3(O)CCn4cncc43)ccc2c1 (stereo unspecified) | 25.9 | 
CC1(c2ccccc2)OC(C(=O)O)=CC1=O (stereo unspecified) | -2.75 | 
CC[C@@H]1CN2C(=O)N(C)c3nc(-c4ccccc4)[nH]c3C2=N1 | -3.85 | 
CN(C)CCOC(=O)COc1ccc(Cl)cc1 | 1.19 | 
COC(=O)c1cnn(-c2ccc(F)cc2F)c1/C=N/NC(=S)NC(C)(C)C | 0.12 | 
N=C(N)NCc1cccc(I)c1 | 13.7 | 
C/C(=C\C(=O)Nc1ccccc1C(=O)O)c1ccc2ccccc2c1 | 27.8 | 
CC1(C)Oc2ccc(C#N)cc2[C@@H](OC2=CC(=O)CC2)[C@@H]1O | 3.84 | 
NCCC(Oc1ccc(C(F)(F)F)cc1)c1ccccc1 (stereo unspecified) | 1.38 | 
N#C/C(=C\c1ccc(O)c(O)c1)C(N)=O | 16.6 | 
O=C1/C(=C/c2ccccc2)C(NC2CCCCC2)c2ccccc21 (stereo unspecified) | 8.83 | 
Cc1sc(N)c(C(=O)c2cccc(C(F)(F)F)c2)c1C | 17.1 | 

Molecule | inhibition [1] [%] | inhibition [2] [%]
C=CCOc1ccc(CC(=O)O)cc1Cl | 9.47 | 
CC(=O)NC(C(=O)O)C(C)(C)SN=O (stereo unspecified) | 2.51 | 
CCCCC/N=c1/ccn(Cc2ccccc2)c2ccccc12 | -3.26 | 
AUROTHIOGLUCOSE, CHEMBL1697725 |  | 8.56
CCCCOC(=O)c1ccc(O)cc1 | 86.8 | 
CC(N)CCCC(C)(C)O (stereo unspecified) | 6.48 | 
COc1ccc(-c2cc(=O)c3c(OC)c(OC)c(OC)c(OC)c3o2)cc1 | 44.4 | 
C=CC[N+]12CC[C@@]34c5ccccc5N5/C=C6/[C@H]7C[C@H]8[C@@]9(CC[N@@+]8(CC=C)C/C7=C/CO)c7ccccc7N(/C=C(/[C@@H](C[C@@H]31)/C(=C\CO)C2)[C@H]54)[C@@H]69 (stereo partly specified) | 31.2 | 
NC(C(=O)O)c1ccc(C(=O)O)c(O)c1 (racemic) | -7.25 | 
Nc1cccc(-c2cc3c(Oc4cccc(O)c4)ncnc3[nH]2)c1 | 55.1 | 
Oc1nc(O)c2cn[nH]c2n1 | 9.68 | 
O=C(Nc1cnn2ccc(N3CCC[C@@H]3c3cc(F)ccc3F)nc12)N1CC[C@H](O)C1 | 28.9 | 
O=C(Nc1cccc2cccnc12)c1ccc(N2C(=O)[C@@H]3[C@H](C2=O)[C@@H]2C=C[C@H]3C2)cc1 | 56.2 | 
Nc1ncnc(Nc2ccc(Cl)cc2)n1 | 74.5 | 
CC[N+](C)(CC)CCOC(=O)C(O)(c1ccccc1)C1CCCCC1 (stereo unspecified) | -2.19 | 
O=C(O)C1=CC(O)C(O)[C@H](O)C1 (stereo partly specified) | 11.8 | 
CC/C(=C(\c1ccc(O)cc1)c1ccc(OCCNC)cc1)c1ccccc1 | -4.99 | 
CN1CCCC(CN2c3ccccc3Sc3ccccc32)C1 (stereo unspecified) | 48.4 | 
COc1cc(C=O)ccc1O | -4.44 | 
O=C(O)COCCN1CCN([C@H](c2ccccc2)c2ccc(Cl)cc2)CC1 | -6.59 | 
CCCCc1oc2ccc(NS(C)(=O)=O)cc2c1C(=O)c1ccc(OCCCN(CCCC)CCCC)cc1 | 18.6 | 
Nc1nc(N)c(N=O)c(OCC2CCCCC2)n1 | 81.8 | 
CCc1ccc(OCc2ccccc2C(=O)Nc2ccc3nc(C)cc(N)c3c2)cc1 | 80.4 | 
CC(C)(C)c1ccc(C(=O)CCCN2CCC(OC(c3ccccc3)c3ccccc3)CC2)cc1 | 25.3 | 

Molecule | inhibition [1] [%] | inhibition [2] [%]
COc1ccc(/C=C\CCCCOc2ccc(C(=O)c3cccc(C(=O)O)c3)cc2CCC(=O)O)cc1 | -0.99 | 
C[C@@H]1C(=O)O[C@H]2[C@H](O)C34C5C[C@@H](C(C)(C)C)[C@]36[C@@H](OC(=O)[C@@H]6O)O[C@@]4(C(=O)O5)[C@@]12O (stereo partly specified) | 21 | 
CC#CC(=O)N1CCC[C@H]1c1nc(-c2ccc(C(=O)Nc3ccccn3)cc2)c2c(N)nccn12 | 10.6 | 
Cc1ccc([C@@H]2O[C@H](CO)[C@@H](O)[C@H](O)[C@H]2O)cc1Cc1ccc(-c2ccc(F)cc2)s1 | -5.59 | 
CCCOC(=O)c1ccc(O)cc1 | 73 | 
CC(=O)NC[C@H]1CN(c2ccc(-c3ccc(CNCc4cnn[nH]4)cc3)c(F)c2)C(=O)O1 | 35.9 | 
O=C(O)CCC/C=C\CC1C(O)CC(O)C1/C=C/C(O)COc1cccc(Cl)c1 (racemic) | 7.35 | 
C[C@@H](NCc1cc(Br)cc2nc(O)c(O)nc12)P(=O)(O)O | 7.12 | 
O=c1ccc2cc3ccoc3cc2o1 | 17.5 | 
CC1(C)CNc2cc(NC(=O)c3cccnc3NCc3ccncc3)ccc21 | 87.1 | 
C[C@H](Nc1cc(-c2cnn(C)c2)cc(Nc2cnccn2)n1)c1ccc(F)cc1 | 3.96 | 
COc1cccc(NC(=O)/C=C/c2ccc(Cl)cc2)c1 | 99.9 | 
N#C/C(=C\c1ccc(O)c(O)c1)C(=O)NCc1ccccc1 | 53 | 
COC(=O)C1=C(C)NC(C)=C(C(=O)OCCSc2ccccc2)C1C (stereo unspecified) | -9.24 | 
O=[N+]([O-])c1cccc2c(Br)n[nH]c12 | -0.83 | 
Cc1csc(NC(=O)CSc2ccc(-c3ccccc3)nn2)n1 | 31.4 | 
COc1cc(N2CCC(N(C)C)CC2)ccc1Nc1ncc(Cl)c(Nc2ccccc2P(C)(C)=O)n1 | 3.02 | 
COc1ccc(Cl)cc1NC(=O)Nc1cc(C)nc2ccccc12 | 16.6 | 
CC1(C)CC(=O)C(C2C3=C(CC(C)(C)CC3=O)Oc3ccccc32)C(=O)C1 (stereo unspecified) | -3.93 | 
N#C[C@@H]1CCCN1C(=O)CNC12CC3CC(CC(O)(C3)C1)C2 | -7.44 | 
NC(=O)c1cnc2[nH]ccc2c1N[C@H]1C2CC3CC1C[C@](O)(C3)C2 | 15.9 | 
Oc1cc(O)c2cc(O)c(-c3cc(O)c(O)c(O)c3)[o+]c2c1 | 38.4 | 
CNC(=O)c1ccccc1Sc1ccc2c(/C=C/c3ccccn3)n[nH]c2c1 | 105 | 
O=C(O)Cc1ccc(-c2ccccc2)cc1 | 10.6 | 
